# Measurements as given in the supplement of paper PMC10037445.
# Over roughly 2,900 compounds, “NF-kB SEAP reporter activity, fold change vs agonist alone” has its median near 0.99; the highest 2% begin near 2.6. What follows is part of a selection rich in the highest values, with near analogues and random picks from the rest.
# Columns and labels:
# RAW-Dual [1] = test: NF-kB SEAP reporter activity, fold change vs agonist alone; cytotoxicity flag (confluency mask): not cytotoxic; higher = enhanced NF-kB activity
# How it was run: (§1)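 Cytotoxic wells were those whose IncuCyte confluency was below 70% of agonist controls in both mask sets. The cells were RAW-Dual macrophages at 50,000 cells/well in DMEM on 384-well plates, dosed with 50 nL of library stock by pin tool, stimulated with a PRR agonist 1 h later, and kept at 37 °C, 5% CO2 for 20 hours. IRF and NF-κB reporter activity, as fold change over agonist-alone wells, came from supernatant read by QuantiLuc luminescence and QuantiBlue absorbance, respectively.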
# RAW-Dual [2] = test: NF-kB SEAP reporter activity, fold change vs agonist alone; higher = enhanced NF-kB activity; details: library stock concentration (final ~1000-fold dilution): 10 mM
# How it was run: as §1
# RAW-Dual [3] = test: NF-kB SEAP reporter activity, fold change vs agonist alone; cytotoxicity flag (confluency mask): cytotoxic (confluency <70% of control); higher = enhanced NF-kB activity
# How it was run: as §1
# [4] = agonist: ODN 1826 (TLR9) 0.5 ug/mL
# [5] = agonist: Pam2CSK4 (TLR2/6) 0.1 ug/mL
# [6] = agonist: Pam3CSK4 (TLR2/1) 0.1 ug/mL
# [7] = cytotoxicity flag (confluency mask): not cytotoxic, agonist: Imiquimod (TLR7) […]
# [8] = cytotoxicity flag (confluency mask): not cytotoxic, agonist: MPLA (TLR4) […]
# [9] = cytotoxicity flag (confluency mask): cytotoxic (confluency <70% of control), agonist: Imiquimod (TLR7) […]
# [10] = cytotoxicity flag (confluency mask): cytotoxic (confluency <70% of control), agonist: MPLA (TLR4) […]
smiles,measurement,setting,value
Cl.Cl.Fc1ccc(C(c2ccc(F)cc2)N2CCN(C/C=C/c3ccccc3)CC2)cc1 (library stock concentration (final ~1000-fold dilution): 10 mM),NF-kB SEAP reporter activity,RAW-Dual [1]; agonist: LPS (TLR4) 0.1 ug/mL,2.45
same,NF-kB SEAP reporter activity,RAW-Dual [1]; [4],1.44
same,NF-kB SEAP reporter activity,RAW-Dual [1]; [5],0.829
same,NF-kB SEAP reporter activity,RAW-Dual [1]; [6],1.09
Cl.Cl.Fc1ccc(C(c2ccc(F)cc2)N2CCN(C/C=C/c3ccccc3)CC2)cc1,NF-kB SEAP reporter activity,RAW-Dual [2]; [7],1.99
same,NF-kB SEAP reporter activity,RAW-Dual [2]; [8],1.65
COC12C(COC(N)=O)C3=C(C(=O)C(C)=C(N)C3=O)N1CC1NC12 (centres undefined) (library stock concentration (final ~1000-fold dilution): 10 mM),NF-kB SEAP reporter activity,RAW-Dual [1]; agonist: LPS (TLR4) 0.1 ug/mL,2.79
same,NF-kB SEAP reporter activity,RAW-Dual [1]; [4],2.71
same,NF-kB SEAP reporter activity,RAW-Dual [1]; [5],1.89
same,NF-kB SEAP reporter activity,RAW-Dual [1]; [6],3.31
COC12C(COC(N)=O)C3=C(C(=O)C(C)=C(N)C3=O)N1CC1NC12 (centres undefined),NF-kB SEAP reporter activity,RAW-Dual [2]; [7],1.82
same,NF-kB SEAP reporter activity,RAW-Dual [2]; [8],1.79
CCN(CC)CCNC(=O)c1c(C)[nH]c(/C=C2/C(=O)Nc3ccc(-c4csc(-c5ccccc5)n4)cc32)c1C (library stock concentration (final ~1000-fold dilution): 10 mM),NF-kB SEAP reporter activity,RAW-Dual [3]; agonist: LPS (TLR4) 0.1 ug/mL,0.882
same,NF-kB SEAP reporter activity,RAW-Dual [3]; [4],0.397
same,NF-kB SEAP reporter activity,RAW-Dual [3]; [5],0.37
same,NF-kB SEAP reporter activity,RAW-Dual [3]; [6],0.645
CCN(CC)CCNC(=O)c1c(C)[nH]c(/C=C2/C(=O)Nc3ccc(-c4csc(-c5ccccc5)n4)cc32)c1C,NF-kB SEAP reporter activity,RAW-Dual [2]; [9],1.35
same,NF-kB SEAP reporter activity,RAW-Dual [2]; [10],1.55
COc1ccc(NC(=O)c2ccc(C(=N)N(C)C)cc2)c(C(=O)Nc2ccc(Cl)cn2)c1.O=C(O)/C=C\C(=O)O (library stock concentration (final ~1000-fold dilution): 10 mM),NF-kB SEAP reporter activity,RAW-Dual [1]; agonist: LPS (TLR4) 0.1 ug/mL,0.955
same,NF-kB SEAP reporter activity,RAW-Dual [1]; [4],0.994
same,NF-kB SEAP reporter activity,RAW-Dual [1]; [5],1.1
same,NF-kB SEAP reporter activity,RAW-Dual [1]; [6],1.06
COc1ccc(NC(=O)c2ccc(C(=N)N(C)C)cc2)c(C(=O)Nc2ccc(Cl)cn2)c1.O=C(O)/C=C\C(=O)O,NF-kB SEAP reporter activity,RAW-Dual [2]; [8],0.953
COc1cc2c(Oc3ccc4[nH]c(C)cc4c3F)ccnc2cc1OCC1(N)CC1.Cl.Cl (library stock concentration (final ~1000-fold dilution): 10 mM),NF-kB SEAP reporter activity,RAW-Dual [3]; agonist: LPS (TLR4) 0.1 ug/mL,1.7
same,NF-kB SEAP reporter activity,RAW-Dual [3]; [4],0.29
same,NF-kB SEAP reporter activity,RAW-Dual [3]; [5],1.17
same,NF-kB SEAP reporter activity,RAW-Dual [3]; [6],1.74
COc1cc2c(Oc3ccc4[nH]c(C)cc4c3F)ncnc2cc1OCCCN1CCCC1.O=C(O)/C=C\C(=O)O (library stock concentration (final ~1000-fold dilution): 10 mM),NF-kB SEAP reporter activity,RAW-Dual [3]; agonist: LPS (TLR4) 0.1 ug/mL,2.81
same,NF-kB SEAP reporter activity,RAW-Dual [3]; [4],0.402
same,NF-kB SEAP reporter activity,RAW-Dual [3]; [5],1.61
same,NF-kB SEAP reporter activity,RAW-Dual [3]; [6],1.15
COc1cc2c(Oc3ccc4[nH]c(C)cc4c3F)ncnc2cc1OCCCN1CCCC1,NF-kB SEAP reporter activity,RAW-Dual [2]; [9],1.98
same,NF-kB SEAP reporter activity,RAW-Dual [2]; [10],1.96
COc1cc2c(Oc3ccc4[nH]c(C)cc4c3F)ncnc2cc1OCCCN1CCCC1 (library stock concentration (final ~1000-fold dilution): 10 mM),NF-kB SEAP reporter activity,RAW-Dual [3]; agonist: LPS (TLR4) 0.1 ug/mL,0.671
same,NF-kB SEAP reporter activity,RAW-Dual [3]; [4],0.212
same,NF-kB SEAP reporter activity,RAW-Dual [3]; [5],1.03
same,NF-kB SEAP reporter activity,RAW-Dual [3]; [6],1.37
COc1cc2c(Oc3ccc4[nH]c(C)cc4c3F)ccnc2cc1OCC1(N)CC1.Cl.Cl,NF-kB SEAP reporter activity,RAW-Dual [2]; [9],1.53
same,NF-kB SEAP reporter activity,RAW-Dual [2]; [10],1.89
COc1cc2c(Oc3ccc4[nH]c(C)cc4c3F)ncnc2cc1OCCCN1CCCC1.O=C(O)/C=C\C(=O)O,NF-kB SEAP reporter activity,RAW-Dual [2]; [10],2.65
Cl.Nc1ccc(N=Nc2ccccc2)c(N)n1,NF-kB SEAP reporter activity,RAW-Dual [2]; [7],1.1
same,NF-kB SEAP reporter activity,RAW-Dual [2]; [8],1.08
Cl.Nc1ccc(N=Nc2ccccc2)c(N)n1 (library stock concentration (final ~1000-fold dilution): 10 mM),NF-kB SEAP reporter activity,RAW-Dual [1]; agonist: LPS (TLR4) 0.1 ug/mL,1.22
same,NF-kB SEAP reporter activity,RAW-Dual [1]; [4],0.928
same,NF-kB SEAP reporter activity,RAW-Dual [1]; [5],1.09
same,NF-kB SEAP reporter activity,RAW-Dual [1]; [6],0.933
Nc1nc(=O)n(C2CSC(CO)O2)cc1F (centres undefined),NF-kB SEAP reporter activity,RAW-Dual [2]; [7],0.983
same,NF-kB SEAP reporter activity,RAW-Dual [2]; [8],1.14
Nc1nc(=O)n(C2CSC(CO)O2)cc1F (centres undefined) (library stock concentration (final ~1000-fold dilution): 10 mM),NF-kB SEAP reporter activity,RAW-Dual [1]; agonist: LPS (TLR4) 0.1 ug/mL,0.99
same,NF-kB SEAP reporter activity,RAW-Dual [1]; [4],1.1
same,NF-kB SEAP reporter activity,RAW-Dual [1]; [5],1.1
same,NF-kB SEAP reporter activity,RAW-Dual [1]; [6],1.13
CCC(C)SSc1ncc[nH]1 (centres undefined) (library stock concentration (final ~1000-fold dilution): 10 mM),NF-kB SEAP reporter activity,RAW-Dual [1]; agonist: LPS (TLR4) 0.1 ug/mL,4.74
same,NF-kB SEAP reporter activity,RAW-Dual [1]; [4],2.67
same,NF-kB SEAP reporter activity,RAW-Dual [1]; [5],1.44
same,NF-kB SEAP reporter activity,RAW-Dual [1]; [6],2.7
CCC(C)SSc1ncc[nH]1 (centres undefined),NF-kB SEAP reporter activity,RAW-Dual [2]; [7],1.51
same,NF-kB SEAP reporter activity,RAW-Dual [2]; [8],1.85
Cc1[nH]c(/C=C2\C(=O)Nc3ccc(S(=O)(=O)Cc4c(Cl)cccc4Cl)cc32)c(C)c1C(=O)N1CCCC1CN1CCCC1 (centres undefined),NF-kB SEAP reporter activity,RAW-Dual [2]; [9],2.04
same,NF-kB SEAP reporter activity,RAW-Dual [2]; [10],1.3
Cc1[nH]c(/C=C2\C(=O)Nc3ccc(S(=O)(=O)Cc4c(Cl)cccc4Cl)cc32)c(C)c1C(=O)N1CCCC1CN1CCCC1 (centres undefined) (library stock concentration (final ~1000-fold dilution): 10 mM),NF-kB SEAP reporter activity,RAW-Dual [3]; agonist: LPS (TLR4) 0.1 ug/mL,0.658
same,NF-kB SEAP reporter activity,RAW-Dual [3]; [4],1.39
same,NF-kB SEAP reporter activity,RAW-Dual [3]; [5],0.551
same,NF-kB SEAP reporter activity,RAW-Dual [3]; [6],0.886
CC(C)Oc1ccc(C(=O)NC(CNC(=O)CN(C)C)Cc2ccc(-c3cn4cccc(C(C)O)c4n3)cc2)cc1Cl (centres undefined) (library stock concentration (final ~1000-fold dilution): 10 mM),NF-kB SEAP reporter activity,RAW-Dual [1]; agonist: LPS (TLR4) 0.1 ug/mL,0.934
same,NF-kB SEAP reporter activity,RAW-Dual [1]; [4],0.199
same,NF-kB SEAP reporter activity,RAW-Dual [1]; [5],1.02
same,NF-kB SEAP reporter activity,RAW-Dual [1]; [6],1.03
CC(C)Oc1ccc(C(=O)NC(CNC(=O)CN(C)C)Cc2ccc(-c3cn4cccc(C(C)O)c4n3)cc2)cc1Cl (centres undefined),NF-kB SEAP reporter activity,RAW-Dual [2]; [7],1.37
same,NF-kB SEAP reporter activity,RAW-Dual [2]; [8],1.39
Nc1ncnc2c1c(I)cn2C1OC(CO)C(O)C1O (centres undefined) (library stock concentration (final ~1000-fold dilution): 10 mM),NF-kB SEAP reporter activity,RAW-Dual [3]; agonist: LPS (TLR4) 0.1 ug/mL,0.213
same,NF-kB SEAP reporter activity,RAW-Dual [3]; [4],0.195
same,NF-kB SEAP reporter activity,RAW-Dual [3]; [5],0.0844
same,NF-kB SEAP reporter activity,RAW-Dual [3]; [6],0.123
